# According to PubChem BioAssay (EPA / NIEHS):
# Records with an inconclusive call do not appear. The source made the active and inactive calls. How the source made its calls, unless noted: active means hit-call score of the fitted dose curve at least 0.9, where 1 is the maximum; inconclusive means response in the unintended direction; inactive means score below 0.9.
# Key:
# [1] = biological target: Retinoic acid receptor RXR-alpha (Homo sapiens) (UniProt P19793); experiment: OT_NURR1_NURR1RXRa_0480: Odyssey Thera (OT) 8-hour HEK293T Protein Complementation Assay for Nurr1/retinoid X receptor (RXR) (AID 2283385)
# Sequence of Retinoic acid receptor RXR-alpha (Homo sapiens) (P19793 whole entry, looked up, the tested form may be a part): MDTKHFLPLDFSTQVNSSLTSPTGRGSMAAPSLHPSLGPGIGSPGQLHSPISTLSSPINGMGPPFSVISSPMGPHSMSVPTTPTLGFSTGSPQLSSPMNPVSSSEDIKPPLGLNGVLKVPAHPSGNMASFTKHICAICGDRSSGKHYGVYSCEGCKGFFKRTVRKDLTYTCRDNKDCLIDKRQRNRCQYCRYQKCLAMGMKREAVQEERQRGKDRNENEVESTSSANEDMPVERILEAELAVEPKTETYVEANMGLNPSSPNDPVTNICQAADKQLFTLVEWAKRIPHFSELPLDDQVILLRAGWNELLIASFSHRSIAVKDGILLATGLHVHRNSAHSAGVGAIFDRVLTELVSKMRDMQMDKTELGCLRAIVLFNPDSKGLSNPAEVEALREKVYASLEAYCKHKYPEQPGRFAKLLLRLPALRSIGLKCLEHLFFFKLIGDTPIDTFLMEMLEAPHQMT
# Method in brief: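 HEK293T cells expressing Nurr1 and RXRα fused to reporter fragments were dosed with compound for 8 hours. Complex formation was read as fluorescence intensity and analysed as gain of signal against DMSO as baseline.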
# [2] = biological target: Retinoic acid receptor RXR-alpha (Homo sapiens) (UniProt P19793); experiment: OT_NURR1_NURR1RXRa_1440: Odyssey Thera (OT) 24-hour HEK293T Protein Complementation Assay for Nurr1/retinoid X receptor (RXR) (AID 2283386)
# Method in brief: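 HEK293T cells were dosed with compound and read 24 h later by fluorescence intensity in a protein-fragment complementation format, where Nurr1–RXRα interaction reconstitutes a split reporter. Activity was fitted as gain of signal relative to DMSO baseline.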
# [3] = biological target: Peroxisome proliferator-activated receptor gamma (Homo sapiens) (UniProt P37231); experiment: OT_PPARg_PPARgSRC1_0480: Odyssey Thera (OT) 8-hour Protein-Complementation Assay for Peroxisome Proliferator-activated Receptor Gamma / SRC-1 Co-activator (AID 2283387);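 further: nuclear to cytoplasmic split Venus YFP fluorescence ratio reporting PPARg SRC-1 interaction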
# Sequence of Peroxisome proliferator-activated receptor gamma (Homo sapiens) (P37231 whole entry, looked up, the tested form may be a part): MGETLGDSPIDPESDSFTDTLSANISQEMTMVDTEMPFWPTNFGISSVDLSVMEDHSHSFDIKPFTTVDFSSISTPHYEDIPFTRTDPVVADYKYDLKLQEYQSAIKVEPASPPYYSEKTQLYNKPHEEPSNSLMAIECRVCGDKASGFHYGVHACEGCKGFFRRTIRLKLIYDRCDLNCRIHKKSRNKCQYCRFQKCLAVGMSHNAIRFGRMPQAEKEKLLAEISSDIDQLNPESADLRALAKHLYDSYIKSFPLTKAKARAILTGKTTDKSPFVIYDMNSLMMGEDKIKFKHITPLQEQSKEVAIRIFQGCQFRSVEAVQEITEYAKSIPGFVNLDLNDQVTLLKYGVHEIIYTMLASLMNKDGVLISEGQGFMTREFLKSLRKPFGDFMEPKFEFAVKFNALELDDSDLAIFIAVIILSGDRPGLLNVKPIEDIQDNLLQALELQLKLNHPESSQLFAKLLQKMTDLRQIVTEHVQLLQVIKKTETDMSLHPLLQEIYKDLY
# Method in brief: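 Read-out: 488 nm N/C fluorescence ratio from complemented Venus YFP fragments, ≥350 cells per image, gain-of-signal fitted against DMSO baseline. Fusions of PPARg/SRC-1 with IFP1/IFP2 expressed transiently in HEK293T; compounds applied 8 h.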
# [4] = biological target: Peroxisome proliferator-activated receptor gamma (Homo sapiens) (UniProt P37231); experiment: OT_PPARg_PPARgSRC1_1440: Odyssey Thera (OT) 24-hour Protein-Complementation Assay for Peroxisome Proliferator-activated Receptor Gamma/ SRC-1 Co-activator (AID 2283388);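 further: nuclear to cytoplasmic ratio of reconstituted Venus YFP fluorescence in fixed imaged cells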
# Method in brief: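 Protein-fragment complementation between PPARg and coactivator SRC-1 was measured by fluorescence imaging in transiently transfected HEK293T cells after 24 h treatment. Signal was quantified as N/C ratio in the 488 nm channel, with DMSO as negative control.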
# [5] = biological target: Bile acid receptor (Homo sapiens) (UniProt Q96RI1); experiment: OT_FXR_FXRSRC1_1440: Odyssey Thera (OT) 24-hour HEK293T Protein-Complementation Assay for Farnesoid X receptor/SRC-1 Co-activator (AID 2283384)
# Sequence of Bile acid receptor (Homo sapiens) (Q96RI1 whole entry, looked up, the tested form may be a part): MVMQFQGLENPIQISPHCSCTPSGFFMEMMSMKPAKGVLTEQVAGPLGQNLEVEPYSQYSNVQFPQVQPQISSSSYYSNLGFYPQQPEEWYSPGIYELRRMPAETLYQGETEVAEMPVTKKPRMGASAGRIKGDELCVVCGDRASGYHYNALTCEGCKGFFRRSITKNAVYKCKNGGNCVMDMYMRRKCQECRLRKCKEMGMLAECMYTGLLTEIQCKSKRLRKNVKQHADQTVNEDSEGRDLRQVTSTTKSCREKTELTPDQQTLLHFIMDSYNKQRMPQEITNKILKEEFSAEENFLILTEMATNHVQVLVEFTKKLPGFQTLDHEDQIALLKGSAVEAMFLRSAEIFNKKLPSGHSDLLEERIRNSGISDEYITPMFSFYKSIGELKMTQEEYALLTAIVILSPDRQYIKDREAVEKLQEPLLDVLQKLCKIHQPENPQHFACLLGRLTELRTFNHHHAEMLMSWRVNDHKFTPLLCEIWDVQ
# Method in brief: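 HEK293T cells were dosed with compound and read 24 h later by fluorescence intensity from protein-fragment complementation reporting FXR/SRC-1 co-activator interaction. Gain of signal was fitted relative to DMSO negative control as baseline.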
# [6] = biological target: Bile acid receptor (Homo sapiens) (UniProt Q96RI1); experiment: OT_FXR_FXRSRC1_0480: Odyssey Thera (OT) 8-hour HEK293T Protein-Complementation Assay for Farnesoid X receptor/SRC-1 Co-activator (AID 2283383)
# Method in brief: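 HEK293T cells expressing FXR and SRC-1 fused to reporter fragments were dosed with compound for 8 h; fluorescence from the reconstituted reporter marked co-activator recruitment. Gain of signal was fitted against the DMSO baseline.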
# [7] = CEETOX_H295R_11DCORT: CeeTox H295R High-throughput Steroidogenesis Assay for 11-Deoxycortisol (11DCORT) (AID 2283432; active means hit-call score of the fitted dose curve at least 0.9, where 1 is the maximum; inactive means score below 0.9;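 on AC50: human adrenal H295R cells prestimulated with 10 µM forskolin for 48 h; 11-deoxycortisol secreted into the medium measured by LC-MS/MS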); settings: actives raise or lower the signal
# Method in brief: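 H295R cells; 10 uM forskolin prestim 48 h; compound in 0.1% DMSO 48 h; media extracted with MTBE; 11-deoxycortisol by LC-MS/MS, 7-point standard curve; gain/loss vs DMSO baseline; viability by MTT in same wells.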
# [8] = CEETOX_H295R_OHPREG: CeeTox H295R High-throughput Steroidogenesis Assay for OH-Pregnenolone (OHPREG) (AID 2283434; active means hit-call score of the fitted dose curve at least 0.9, where 1 is the maximum; inactive means score below 0.9); settings: actives raise or lower the signal
# Method in brief: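 Hormone levels in spent medium were measured by tandem mass spectrometry following liquid-liquid extraction. Cells (H295R) had been forskolin-stimulated (10 uM, 48 h) before a 48 h chemical exposure at 0.1% DMSO, with activity fitted in both directions against DMSO.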
smiles,measurement,setting,value
C#CC(C)(O)CC(C)C (stereo not drawn),outcome,[1],inactive
same,outcome,[2],inactive
same,outcome,[3],inactive
same,outcome,[4],inactive
CS(C)=O,outcome,[5],inactive
same,outcome,[1],inactive
same,outcome,[2],inactive
same,outcome,[3],inactive
CCCCCCCC(=O)OCC(O)CO (stereo not drawn),outcome,[1],inactive
same,outcome,[3],inactive
CN1C(=O)c2ccccc2C1=O,outcome,[1],inactive
same,outcome,[2],inactive
same,outcome,[3],inactive
same,outcome,[4],inactive
CCCOCCO,outcome,[5],inactive
same,outcome,[2],inactive
same,outcome,[3],inactive
same,outcome,[4],inactive
CC(=O)O[C@@H]1CC2CCC1(C)C2(C)C (stereo partly drawn),outcome,[6],inactive
same,outcome,[2],inactive
same,outcome,[3],inactive
same,outcome,[4],inactive
O=C1OC(=O)c2c(Cl)c(Cl)c(Cl)c(Cl)c21,outcome,[6],inactive
same,outcome,[3],inactive
same,outcome,[4],inactive
O=CCc1ccccc1,AC50,[6],30.1 µM (active)
same,outcome,[2],inactive
same,outcome,[3],inactive
same,outcome,[4],inactive
CC(=O)O[C@H]1C[C@@H]2CC[C@@]1(C)C2(C)C,outcome,[6],inactive
same,outcome,[3],inactive
O=Cc1ccccc1S(=O)(=O)O,outcome,[1],inactive
same,outcome,[2],inactive
same,outcome,[3],inactive
same,outcome,[4],inactive
COCCOCCOCCO,outcome,[2],inactive
Oc1ccc2cc(SSc3ccc4cc(O)ccc4c3)ccc2c1,AC50,[5],75.3 µM (active)
same,AC50,[2],19.7 µM (active)
same,outcome,[3],inactive
same,outcome,[4],inactive
C=C1C[C@]23C[C@@]1(O)CC[C@H]2[C@@]12C=C[C@H](O)[C@@](C)(C(=O)O1)[C@H]2[C@@H]3C(=O)O,outcome,[6],inactive
same,outcome,[2],inactive
same,outcome,[3],inactive
Nc1ccc(N)c2c1C(=O)c1ccccc1C2=O,outcome,[5],inactive
same,AC50,[7],7.09 µM (active)
same,outcome,[8],inactive
CCCCCCC(CO)CCCC (stereo not drawn),outcome,[1],inactive
same,outcome,[2],inactive
same,outcome,[3],inactive
OCCc1ccccc1,outcome,[5],inactive
same,outcome,[2],inactive
same,outcome,[3],inactive
same,outcome,[4],inactive
O=C1OC[C@H](Cc2cccc(O)c2)[C@H]1Cc1cccc(O)c1,outcome,[1],inactive
same,outcome,[3],inactive
same,outcome,[4],inactive
CC1CC(O)CC(C)(C)C1 (stereo not drawn),outcome,[5],inactive
same,outcome,[3],inactive
same,outcome,[4],inactive
Cc1ccc(S(N)(=O)=O)cc1,outcome,[6],inactive
same,outcome,[3],inactive
CC(C=O)Cc1ccc(C(C)(C)C)cc1 (stereo not drawn),outcome,[5],inactive
same,outcome,[2],inactive
same,outcome,[3],inactive
same,outcome,[4],inactive
Cc1cc(S(=O)(=O)O)ccc1N=Nc1c(O)ccc2ccccc12,outcome,[5],inactive
same,outcome,[2],inactive
same,outcome,[3],inactive
same,outcome,[4],inactive
CCc1ccc(O)cc1,outcome,[1],inactive
same,outcome,[2],inactive
same,outcome,[3],inactive
O=P(O)(O)O,outcome,[1],inactive
same,outcome,[2],inactive
same,outcome,[3],inactive
C=C1CC[C@H](O)C/C1=C/C=C1\CCC[C@]2(C)[C@@H]([C@H](C)/C=C/[C@H](C)C(C)C)CC[C@@H]12,AC50,[6],36.8 µM (active)
same,outcome,[2],inactive
same,outcome,[3],inactive
same,outcome,[4],inactive
same,AC50,[7],19.8 µM (active)
same,AC50,[8],4.66 µM (active)
CC(C)Nc1nc(N)nc(Cl)n1,outcome,[1],inactive
same,outcome,[2],inactive
same,outcome,[3],inactive
same,outcome,[7],inactive
same,outcome,[8],inactive
CCOc1ccc(N=Nc2ccc(C=Cc3ccc(N=Nc4ccc(OCC)cc4)cc3S(=O)(=O)O)c(S(=O)(=O)O)c2)cc1,outcome,[1],inactive
same,outcome,[2],inactive
same,outcome,[3],inactive
O=C(O)c1ccc(O)cc1,outcome,[5],inactive
same,outcome,[2],inactive
same,outcome,[3],inactive
Clc1ccc(C(c2ccccc2Cl)C(Cl)Cl)cc1 (stereo not drawn),outcome,[1],inactive
C1=CC2C3C=CC(C3)C2C1 (stereo not drawn),outcome,[6],inactive
same,outcome,[2],inactive
same,outcome,[4],inactive
CCNCCO,outcome,[5],inactive
same,outcome,[2],inactive
same,outcome,[3],inactive
OC[C@H]1O[C@@H]2O[C@H]3[C@H](O)[C@@H](O)[C@@H](O[C@H]4[C@H](O)[C@@H](O)[C@@H](O[C@H]5[C@H](O)[C@@H](O)[C@@H](O[C@H]6[C@H](O)[C@@H](O)[C@@H](O[C@H]7[C@H](O)[C@@H](O)[C@@H](O[C@H]8[C@H](O)[C@@H](O)[C@@H](O[C@H]9[C@H](O)[C@@H](O)[C@@H](O[C@H]1[C@H](O)[C@H]2O)O[C@@H]9CO)O[C@@H]8CO)O[C@@H]7CO)O[C@@H]6CO)O[C@@H]5CO)O[C@@H]4CO)O[C@@H]3CO,outcome,[1],inactive
same,outcome,[3],inactive
same,outcome,[4],inactive
CCC1(C)NC(=O)NC1=O (stereo not drawn),outcome,[6],inactive
same,outcome,[2],inactive
same,outcome,[3],inactive
same,outcome,[4],inactive
CC(C)CCOC(=O)c1ccccc1,outcome,[6],inactive
same,outcome,[2],inactive
same,outcome,[3],inactive
same,outcome,[4],inactive
Cc1ccc(S(=O)(=O)Oc2ccc(N=Nc3ccc(-c4ccc(N=Nc5c(O)ccc6cc(S(=O)(=O)O)cc(S(=O)(=O)O)c56)c(C)c4)cc3C)cc2)cc1,outcome,[5],inactive
same,outcome,[2],inactive
same,outcome,[3],inactive
same,outcome,[4],inactive
CCOC(=O)C1OC1c1ccccc1 (stereo not drawn),outcome,[2],inactive
same,outcome,[3],inactive
ON=C1CCCCC1,outcome,[2],inactive
same,outcome,[3],inactive
CCCC(=O)OC(C)(C)Cc1ccccc1,outcome,[3],inactive
same,outcome,[4],inactive
CCCCC(CC)COC(C)=O (stereo not drawn),outcome,[2],inactive
same,outcome,[3],inactive
CN(C)c1cccc(O)c1,outcome,[2],inactive
same,outcome,[3],inactive
same,outcome,[4],inactive
O=C(O)CCCCCCCCC(=O)O,outcome,[2],inactive
same,outcome,[3],inactive
same,outcome,[4],inactive
CC(C)(C)CC(C)(C)c1ccc(OCCOCC[N+](C)(C)Cc2ccccc2)cc1,outcome,[7],inactive
same,outcome,[8],inactive
BrCc1cccc(Oc2ccccc2)c1,outcome,[2],inactive
same,outcome,[4],inactive
same,outcome,[7],inactive
same,outcome,[8],inactive
CC=Cc1ccc(OCC)c(O)c1,outcome,[7],inactive
same,outcome,[8],inactive
CCc1cc(Cc2cc(CC)cc(C(C)(C)C)c2O)c(O)c(C(C)(C)C)c1,outcome,[3],inactive
same,outcome,[4],inactive
C[Si](C)(C)O[Si](C)(C)C,outcome,[3],inactive
same,outcome,[4],inactive
CCCCCCCCCCCCCCN(CCO)CCO,outcome,[3],inactive
C=C[Si]1(C)O[Si](C)(C=C)O[Si](C)(C=C)O[Si](C)(C=C)O1 (stereo not drawn),outcome,[2],inactive
same,outcome,[3],inactive
CC1(C)C(=O)N(Cl)C(=O)N1Br,outcome,[3],inactive
same,outcome,[7],inactive
O=C(c1ccccc1)C(O)c1ccccc1 (stereo not drawn),outcome,[3],inactive
same,outcome,[4],inactive
CCOc1ccccc1O,outcome,[2],inactive
same,outcome,[3],inactive
same,outcome,[4],inactive
CCC(C)c1cc([N+](=O)[O-])cc([N+](=O)[O-])c1OC(=O)OC(C)C (stereo not drawn),outcome,[7],inactive
same,outcome,[8],inactive
CCCCCC(C)=O,outcome,[2],inactive
same,outcome,[3],inactive
same,outcome,[4],inactive
COc1ccc(CCN2CCC(Nc3nc4ccccc4n3Cc3ccc(F)cc3)CC2)cc1,AC50,[7],1.49 µM (active)
same,AC50,[8],0.698 µM (active)
[O-]n1ccccc1=S.[O-]n1ccccc1=S.[Zn+2],outcome,[3],inactive
same,outcome,[4],inactive
COc1ccc(N=Nc2cc(C)c(N=Nc3ccc(S(=O)(=O)O)cc3)cc2OC)cc1,outcome,[3],inactive
same,outcome,[4],inactive
same,outcome,[7],inactive
same,outcome,[8],inactive
